Assay results from PubChem BioAssay AID1159580 (chemical genetic matrix, 2015).
Several values for one entry are separate records, joined by “and”; a condition that tells them apart may be missing. Equal values may be shown once. About 2,000 (36%) of roughly 5,500 compounds were called active. About 18% were inconclusive and are not listed. Rule as the data show it: active = normalized growth mostly below about 0.91 (no sharp cut-off); inconclusive = no clear call, values can overlap the other calls; inactive = mostly above about 0.92. Some of the results follow.

Assay: chemical genetic growth profiling, strain panel (AID 1159580);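 also: tested at 20 µM; growth read once vehicle control cultures reached saturation at 30 °C; 1 = growth at the plate median or of vehicle wells; lower values mean less growth of the strain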
Conditions: S. cerevisiae deletion strains, growth OD

Measured: normalized growth

CC(=O)[C@H]1CCC2C3C[C@H](C)C4=CC(=O)CC[C@]4(C)C3[C@@H](O)C[C@@]21C (stereo partly drawn)
inactive: locus YAL021C, strain ccr4, stronger effect = lower value 0.988 | locus YAL026C, strain drs2, stronger effect = lower value 0.989 | locus YAL030W, strain snc1, stronger effect = lower value 0.986 | locus YBL061C, strain skt5, stronger effect = lower value 0.988 | locus YBR009C, strain hhf1, stronger effect = lower value 1 | locus YBR021W, strain FUR4, stronger effect = lower value 0.979 | locus YBR023C, strain chs3, stronger effect = lower value 0.983 | locus YBR171W, strain sec66, stronger effect = lower value 0.973 | locus YBR229C, strain ROT2, stronger effect = lower value 0.994 | locus YBR231C, strain swc5, stronger effect = lower value 0.994 | locus YBR279W, strain paf1, stronger effect = lower value 0.99 | locus YCL011C, strain gbp2, stronger effect = lower value 0.964 | locus YCL016C, strain dcc1, stronger effect = lower value 0.953 | locus YCL029C, strain bik1, stronger effect = lower value 0.983 | locus YCL061C, strain MRC1, stronger effect = lower value 0.989 | locus YCL069W, strain vba3, stronger effect = lower value 0.983 | locus YCR088W, strain abp1, stronger effect = lower value 0.98 | locus YDL005C, strain med2, stronger effect = lower value 0.984 | locus YDL035C, strain GPR1, stronger effect = lower value 1.02 | locus YDL040C, strain nat1, stronger effect = lower value 0.987 | locus YDL074C, strain BRE1, stronger effect = lower value 0.98 | locus YDL101C, strain DUN1, stronger effect = lower value 0.993 | locus YDL134C, strain PPH21, stronger effect = lower value 1.01 | locus YDL185W, strain tfp1, stronger effect = lower value 0.965 | locus YDL192W, strain arf1, stronger effect = lower value 0.981 | locus YDR001C, strain nth1, stronger effect = lower value 0.977 | locus YDR069C, strain doa4, stronger effect = lower value 1.02 | locus YDR101C, strain arx1, stronger effect = lower value 0.989 | locus YDR137W, strain rgp1, stronger effect = lower value 0.921 | locus YDR159W, strain sac3, stronger effect = lower value 1.01 | locus YDR162C, strain NBP2, stronger effect = lower value 0.99 | locus YDR195W, strain ref2 0.997 | locus YDR297W, strain sur2, stronger effect = lower value 0.985 | locus YDR318W, strain mcm21, stronger effect = lower value 0.988 | locus YDR334W, strain swr1, stronger effect = lower value 0.963 | locus YDR335W, strain msn5, stronger effect = lower value 0.984 | locus YDR388W, stronger effect = lower value 0.986 | locus YDR392W, strain spt3, stronger effect = lower value 0.897 | locus YDR502C, strain sam2, stronger effect = lower value 0.978 | locus YEL003W, strain gim4, stronger effect = lower value 1 | locus YEL037C, strain rad23, stronger effect = lower value 0.975 | locus YEL061C, strain CIN8 (second series), stronger effect = lower value 0.977 | locus YEL061C, strain CIN8, stronger effect = lower value 0.99 | locus YER015W, strain faa2, stronger effect = lower value 0.992 | locus YER016W, strain bim1, stronger effect = lower value 0.996 | locus YER110C, stronger effect = lower value 0.969 | locus YER111C, strain swi4, stronger effect = lower value 0.982 | locus YER155C, strain BEM2 (second series), stronger effect = lower value 1 | locus YER155C, strain BEM2, stronger effect = lower value 0.991 | locus YER167W, strain BCK2, stronger effect = lower value 0.986 | locus YFR010W, strain ubp6, stronger effect = lower value 0.986 | locus YGL078C, strain dbp3, stronger effect = lower value 0.991 | locus YGL086W, strain mad1, stronger effect = lower value 1.01 | locus YGL167C, strain pmr1, stronger effect = lower value 0.971 | locus YGL173C, strain kem1, stronger effect = lower value 0.995 | locus YGL227W, strain vid30, stronger effect = lower value 0.978 | locus YGL240W, strain doc1, stronger effect = lower value 1.02 | locus YGL248W, strain PDE1, stronger effect = lower value 0.984 | locus YGL253W, strain hxk2, stronger effect = lower value 0.976 | locus YGR135W, strain pre9, stronger effect = lower value 0.939 | locus YGR252W, strain gcn5, stronger effect = lower value 1.06 | locus YHR013C, strain ard1, stronger effect = lower value 0.945 | locus YHR027C, strain rpn1, stronger effect = lower value 0.98 | locus YHR030C, strain SLT2, stronger effect = lower value 0.996 and 0.986 | locus YHR079C, strain IRE1 (second series), stronger effect = lower value 0.98 | locus YHR079C, strain IRE1, stronger effect = lower value 0.966 | locus YHR094C, strain hxt1, stronger effect = lower value 0.984 | locus YHR129C, strain ARP1, stronger effect = lower value 0.995 | locus YHR142W, strain chs7, stronger effect = lower value 0.95 | locus YHR200W, strain rpn10, stronger effect = lower value 0.981 | locus YIL066C, strain RNR3, stronger effect = lower value 0.993 | locus YIL073C, strain SPO22, stronger effect = lower value 0.899 | locus YIL125W, strain kgd1, stronger effect = lower value 0.996 | locus YIR030C, strain dcg1, stronger effect = lower value 0.975 | locus YJL092W, strain hpr5, stronger effect = lower value 0.977 | locus YJL095W, strain BCK1 (second series), stronger effect = lower value 0.982 | locus YJL095W, strain BCK1, stronger effect = lower value 0.969 and 0.976 | locus YJL115W, strain asf1, stronger effect = lower value 0.973 | locus YJL129C, strain trk1, stronger effect = lower value 0.959 | locus YJL134W, strain LCB3, stronger effect = lower value 0.99 | locus YJL154C, strain vps35, stronger effect = lower value 0.972 | locus YJL164C, strain tpk1, stronger effect = lower value 0.997 | locus YJL166W, strain qcr8, stronger effect = lower value 0.979 | locus YJL168C, strain set2, stronger effect = lower value 0.994 | locus YJL187C, strain SWE1 (second series), stronger effect = lower value 0.993 | locus YJL187C, strain SWE1, stronger effect = lower value 0.985 | locus YJR043C, strain POL32, stronger effect = lower value 1.03 | locus YJR066W, strain TOR1, stronger effect = lower value 0.925
